# Bioassay records from PubChem BioAssay.
# Most compounds without a hit are left out; they make up all but 7.2% or so of the library.
# Marburg entry inh = inhibitors of Marburg virus binding or cell entry; Marburg virus pseudotyped entry inhibition, cell reporter; Potency, µM (titrated, usually from 37.8 µM), for the others: top-dose activity change, negative = inhibition, usual class: inhibitors; 1.8% of 300,000 active; AID 540276; calls by dose curve; tested in HEK293 cells
# Sm TGR inh = blocks Schistosoma mansoni thioredoxin glutathione reductase; 3% of 360,000 active; Q962Y6; AID 485364; Potency, µM (doses to about 114 µM), for the others: at the highest dose activity change, negative = inhibition, actives largely listed as inhibitors; purified TGR, DTNB reduction, TNB absorbance 405 nm; also: nearly all actives have a fitted effect of over 60% in size
#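 Kinetic colorimetric format: TGR-catalysed, NADPH-driven DTNB reduction monitored via TNB absorbance. Enzyme dispensed at 20 nM; compound exposure 15 min at room temperature before reaction start.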
# RE007 growth inh = less growth of the S. pombe RE007 Vpr strain; S. pombe RE007 Vpr strain, BacTiter-Glo ATP luminescence, 24 h; AID 651644; Potency, µM (top dose mostly 92.2 µM), for inactives: at the highest dose activity change, negative = less growth, usual class: inhibitors; 0.21% of 360,000 active; active = well fitted falling curve with a large enough effect; inconclusive = small, poorly fitted or top-dose-only effect; inactive = no such curve, though single readings can be large or run the other way; also: nearly all actives have a fitted effect of over 50% in size
#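 Fission yeast RE007 carrying one integrated HIV-1 vpr copy, seeded at OD 0.01 in PMG+AL medium with 23 nL pinned compound. Grown 24 h at 30 degrees; viability read by BacTiter-Glo luminescence after 5 min.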
# HCV inh = HCV inhibition; Huh7.5.1 HCVcc-Cre infection, luciferase reporter, 44 h; Potency, µM (series often up to 41.8 µM), for the others: at the top dose activity change, negative = inhibition, usual class: inhibitors; 3.4% of 340,000 active
#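 Infectious HCVcc-Cre (~0.5 moi) was added to cells just after compound, with cells seeded 4 h earlier at 1,000 per well. Luciferase activity after 44 h culture reported infection; substrate was incubated 15 min at room temperature before reading.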
# Lassa entry inh = Lassa virus entry inhibition; Lassa virus pseudotype entry inhibition, cell reporter; Potency, µM (doses to about 37.9 µM), without a hit: at the highest dose activity change, negative = inhibition, usual class: inhibitors; 1.2% of 300,000 active; AID 540256; calls by dose curve; tested in HEK293 cells; also: nearly all actives have a fitted effect of over 50% in size
# FMDV antiviral = foot and mouth disease virus antiviral activity | 1.2% of 410,000 active | AID 1159524 | Potency, µM (top dose mostly 57.9 µM), for the others: top-dose activity change, negative = inhibition, most hits filed as inhibitors | FMDV antiviral cell-based qHTS; calls by dose curve; tested in HEK293T cells; also: read-out not given here; nearly all actives have a fitted effect of over 45% in size
# The depositor's hits bear a star; u = inconclusive; x = no result given; [ ] = dose if it differs, or a comment. Unless noted, calls follow the shape of the dose curve; as a rule, active = well fitted curve in the direction sought with a large enough effect; inconclusive = small, poorly fitted or top-dose-only effect, or another doubt; inactive = no such curve, though single readings can be large; an effect the other way counts as inactive or inconclusive. % is scaled to controls: 0 for no effect and ±100 for the full control effect; potency is read from the fitted curve at half-maximal effect.
SMILES,Marburg entry inh,Sm TGR inh,RE007 growth inh,HCV inh,Lassa entry inh,FMDV antiviral
CCOC(=O)N1C(=O)[C@@](CC)(c2ccccc2)N1C(=O)OCC,x,u,7%,-11%[8.37 µM],x,35µM*
CC(C)(CC(=O)N1CCN(c2ccc(Cl)cc2)CC1)CC1=NS(=O)(=O)c2ccccc2N1,u,-26%,5%,u,11µM*,0%
COc1ccc2[nH]c(-c3ccccc3)cc2c1,8.9µM*,-2%,u,-28%,-27%,19%
CCn1c2ccccc2c2nnc(N3CCN(c4cccc(Cl)c4)CC3)nc21,x,-2%,x,x,u,0%
Cc1[nH]n(C(N)=S)c(=O)c1N=Nc1cccc([N+](=O)[O-])c1C,x,0%,-3%,16%,x,0%
Cc1nc(NC(=O)/C=C/c2ccccc2)sc1C(=O)Nc1ccc(Cl)cc1,u,28%,-3%,-27%,1%,0%
COc1ccc(C(C(=O)NC2CCCC2)N(C(=O)c2snc(-c3ccc(F)cc3)c2N)c2ccccc2)cc1 (centres undefined),11%,-18%,-4%,6%,8%,-3%
Cc1ccc(S(=O)(=O)c2cc3c(=O)n4ccccc4nc3n(C3CCCC3)c2=N)cc1,0%[46.1 µM],-8%,-7%,5µM*,24%[46.1 µM],-11%
CCc1ccc(NC(=O)CSc2nc3ccccc3c(=O)n2CCC(=O)NC2CCCCC2)cc1,x,0%,x,x,3%[46.1 µM],-18%
COc1cc([C@H](O)C(=O)O)ccc1O,8%,x,x,x,x,x
CCS(=O)(=O)c1ccc(C=NNc2nc3ccccc3o2)cc1,u,x,-14%,-13%,u,-14%
O=C(C1CCN(c2nnc(N3CCCC3=O)s2)CC1)N1CCN(c2cccc(C(F)(F)F)c2)CC1,x,1%,-8%,u,x,-16%
Cc1ccc(OCC(=O)Nc2cccc(-c3nnc(-c4ccccc4)o3)c2)c(C)c1,-13%,-11%,-3%,u,u,-20%
COc1ccc(CNc2nc(-c3ccco3)nn2C(=O)c2ccccc2Cl)cc1,18%[46.1 µM],5%,x,x,u,20%
CC(C)c1ccc2nc(NC(=O)C3CC3)sc2c1,x,-8%,-12%,-12%,x,71%
Cc1ccccc1-n1nc2c(c1NC(=O)c1cc3ccccc3o1)CS(=O)(=O)C2,-12%,-19%,-1%,3%,0%,-12%
Brc1ccc2[nH]c3c(c2c1)CCC3,u,-3%,5%,u,8.9µM*,-3%
Cc1ccc(C(=O)Oc2oc(-c3ccco3)nc2C=Nc2ccc(Cl)cc2)cc1,u,2.2µM*,-16%,15%,u,-11%
COc1ccccc1CCC(=O)Nc1ccc(OC)c(S(=O)(=O)N2CCCCC2)c1,x,10%,4%,11µM*,x,-20%
CNc1nc2c(c(=O)n(C)c(=O)n2C)n1CCCc1ccccc1,u,-18%,1%,11µM*,u,0%
CC(/C=N/n1c(-c2cc(C)[nH]n2)n[nH]c1=S)=C\c1ccco1,u,13µM*,2%,21%,-10%,2%
CC1CCCC(NC(=O)COC(=O)/C=C/c2ccco2)C1C (centres undefined),x,45µM*,-7%,6%,x,-11%
Cc1ccc(S(=O)(=O)NN=Cc2ccco2)cc1,x,x,17%,x,x,106%
NC(=O)c1ccsc1NC(=O)c1ccc(S(=O)(=O)N2CCCc3ccccc32)cc1,u,-8%,5%,11µM*,u,35µM*
COc1ccc(C2CC(=O)N3CN(c4ccc(C)c(Cl)c4)CSC3=C2C#N)cc1OC (centres undefined),0%,50µM*,7%,-15%,x,-13%
SMILES,Marburg entry inh,Sm TGR inh,RE007 growth inh,HCV inh,Lassa entry inh,FMDV antiviral
COc1ccc(NC(C)=[N+](C)CCNS(=O)(=O)c2ccc(Cl)cc2)cc1,x,35µM*,-4%,10%,x,-4%
O=C(O)COc1ccc(Br)cc1/C=N/O,15%,-9%,9%,17%,4%,8%
CC(=O)Nc1ccc(S(=O)(=O)NCC2CCC(C(=O)NCCc3ccc(C)cc3)CC2)cc1 (centres undefined),x,8%,x,x,7%[46.1 µM],-11%
CCn1nc(C)c(CCN(C)C(=O)Nc2cc(Cl)ccc2C)c1C,x,7%,x,x,9%[46.1 µM],-10%
O=C(NCCc1c[nH]c2ccccc12)/C(=C\c1cccnc1)NC(=O)c1ccccc1Br,x,-7%,2%,-15%,x,3.5µM*
CCN(CC)CCSc1nnc2c3cc(C)ccc3n(Cc3ccccc3)c2n1,u,-2%,18%,13µM*,u,-25%
CCC(=O)OCCNc1cc(SCCC(=O)OC)c2nonc2c1[N+](=O)[O-],u,6.3µM*,-11%,9%,14%,u
CC1CCCCN1C(=O)CSc1nc2ccccc2nc1Cc1ccccc1 (centres undefined),x,-2%,x,x,u,-20%
NNC(=S)Nc1ccc(Cl)cc1,3%,-36%,4%,16%,-9%,2%
O=S(=O)(Nc1ccc(-c2csc(-c3ccccc3)n2)cc1)c1ccccc1,u,-13%,0%,u,3%,19%
CC(C)(O)CCc1c(-c2ccc(O)cc2O)oc2c3c(cc(O)c2c1=O)OC(C)(C)C=C3,x,x,1%,13µM*,x,-19%
COc1ccccc1NC(=O)Cn1c(=O)n(-c2ccccc2Cl)c(=O)c2sc3ccccc3c21,-13%[46.1 µM],-1%,x,x,-13%[46.1 µM],u
CN(C)S(=O)(=O)c1ccc2c(c1)N(CC(=O)NCc1ccc(F)cc1)C(=O)CS2,x,10%,x,x,20%[46.1 µM],-25%
COC(=O)c1sccc1S(=O)(=O)N(CC(=O)Nc1cc(F)ccc1F)c1ccc(C)c(C)c1,x,4%,x,x,-42%[46.1 µM],0%
O=C(Nc1ccc(S(=O)(=O)N2CCCCC2)cc1)C1CC(=O)N(Cc2ccccc2)C1 (centres undefined),-12%,-3%,-3%,6%,5%[46.1 µM],13%
COc1ccc(C(=O)N2c3nc(-c4ccco4)nn3C3(CCCCC3)[C@@H]3CCCC[C@@H]32)cc1OC,-27%[46.1 µM],11µM*,x,x,-4%[46.1 µM],-12%
COc1ccc(NC(=O)c2c(NCc3cccs3)sc3c2CCCCC3)c(OC)c1,x,5.6µM*,x,x,-3%[46.1 µM],16%
COc1cccc([C@H]2C(C(=O)c3sc(C)nc3C)=C(O)C(=O)N2CCN2CCOCC2)c1OC,10%,x,x,x,x,x
C=CCn1c(COc2ccccc2F)nnc1SCC(=O)c1c[nH]c2ccccc12,13µM*,-9%,-29%,u,u,-30%
COc1ccc(NC(=O)CNS(=O)(=O)c2ccc(Cl)cc2)cc1,0%,-2%,-2%,-25%,16%,-20%
CCN1C(=O)[C@H]2[C@@H](c3ccc(-c4ccc(OC)cc4)c(OC)c3)N3CCCC[C@@]3(C(=O)OC)[C@H]2C1=O,x,-20%,2%,u,x,-21%
O=[N+]([O-])c1ccc(/C=C/c2ccc3cccc([N+](=O)[O-])c3n2)cc1,u,8%,-2%,-9%,-15%,-10%
COc1ccc(Cn2c(SCC(=O)NCc3ccco3)nc3ccsc3c2=O)cc1,u,u,-9%,2.5µM*,-4%,5%
COC(=O)C1=C(C)NC(=O)/C1=C\c1cc(C)n(-c2cc(C)cc(C)c2)c1C,u,u,10µM*,u,u,-19%
Cc1ccc(N2CCN(S(=O)(=O)c3ccc(F)c(C)c3)CC2)c(C)c1,-18%[46.1 µM],0%,-4%,-16%,u,-26%
CC1C(=O)N(Cc2cccc(F)c2)c2ccccc2N1C(=O)c1ccccc1 (centres undefined),u,8%,13%,u,-7%,18µM*
